# Counter-ions that a name gives are not always drawn.
# Tested on: Drosophila S2 cl14 SmoIP sensor cells
# Test: normalized SmoIP GFP fluorescence (untreated unstimulated = 0%, untreated Hh-stimulated = 100%); higher = more Smo activation sensor fluorescence
# Conditions: compound concentration: 2 uM, 24 h
# [1] = stimulation: Hh conditioned medium (+Hh)
# [2] = stimulation: mock conditioned medium (-Hh)
# 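Note: flow cytometry read-out as median GFP intensity of gated cells, compounds added 30 min before Hh-conditioned or mock medium, mock-treated cells serving as unstimulated baseline.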
Compound,normalized SmoIP GFP fluorescence [1],normalized SmoIP GFP fluorescence [2]
NC1(Cc2ccc(Cl)cc2)CCN(c2ncnc3[nH]ccc23)CC1,115%,8.36%
NC1(c2ccc(-c3nc4ccn5c(=O)[nH]nc5c4cc3-c3ccccc3)cc2)CCC1,102%,16.8%
CCN(CC)CCOC(=O)c1ccc(N)cc1 [procaine-novocaine-hcl],107%,-3.5%
CC1(C)O[C@@H]2[C@@H](CO[C@@]3(COS(N)(=O)=O)OC(C)(C)O[C@@H]23)O1 [Topiramate],114%,5.45%
O=C(NCc1cccc(O)c1)Nc1nc(-c2ccncc2)cs1,107%,-2.93%
CC1(C)CNc2cc(NC(=O)c3cccnc3NCc3ccncc3)ccc21 [Motesanib-Diphosphate],136%,43.3%
CC[C@H]1OC(=O)[C@H](C)[C@@H](O[C@H]2C[C@@](C)(OC)[C@@H](O)[C@H](C)O2)[C@H](C)[C@@H](O[C@@H]2O[C@H](C)C[C@H](N(C)C)[C@H]2O)[C@](C)(OC)C[C@@H](C)C(=O)[C@H](C)[C@@H](O)[C@]1(C)O [clarithromycin],147%,-6.97%
O=C1NC(=O)/C(=C/c2ccc3c(c2)OC(F)(F)O3)S1,114%,7.01%
C[C@@H]1CCO[C@H]2Cn3cc(C(=O)NCc4ccc(F)cc4F)c(=O)c(O)c3C(=O)N12,140%,-15.3%
CN(C)CC(c1ccc(O)cc1)C1(O)CCCCC1 (configuration not stated) [desvenlafaxine],105%,-0.889%
NC(=O)[C@@H](CCC(F)(F)F)N(Cc1ccc(-c2ncon2)cc1F)S(=O)(=O)c1ccc(Cl)cc1,116%,0.489%
"CO[C@H]1/C=C\C=C(/C)C(=O)NC2=CC(=O)C(NCCN(C)C)=C(C[C@@H](C)C[C@H](OC)[C@H](O)[C@@H](C)/C=C(\C)[C@@H]1OC(N)=O)C2=O [17-DMAG,Hydrochloride-Salt]",219%,44.8%
CC(=O)Nc1ccc(NC(=S)NC(=O)c2ccc(C(C)(C)C)cc2)cc1 [tenovin-1],97%,-4.47%
O=C(c1ccc(/C=C/c2n[nH]c3ccccc23)cc1)N1CCNCC1,83%,-1.34%
c1ccc2c(Oc3nc(Nc4ccc(N5CCOCC5)cc4)c4ncn(C5CCCCC5)c4n3)cccc2c1 [purmorphamine],107%,-1.23%
Cc1ncc(-c2ccnc(Nc3ccc(S(C)(=O)=O)cc3)n2)n1C(C)C,156%,11.2%
CCCC(CCC)C(=O)O [Divalproex-sodium],134%,-10.4%
COc1cccc(-c2cc(=O)c3ccccc3o2)c1N,115%,2.64%
O=C(Nc1cccc(C(F)(F)F)c1)Nc1cc(S(=O)(=O)NC2CC2)ccc1-c1ccsc1,111%,-3.05%
CC(=O)Oc1cc(C(F)(F)F)ccc1C(=O)O [triflusal],111%,-4.58%
CCCS(=O)(=O)Nc1ccc(F)c(C(=O)c2c[nH]c3ncc(Cl)cc23)c1F,108%,-0.0496%
CN(C)c1ccc(-c2nc3ncc(Cl)c(N4CCN(CC(=O)Nc5nccs5)CC4)c3[nH]2)cc1,125%,6.74%
CN(C)CC/C=C1/c2ccccc2Sc2ccc(Cl)cc21 [Chlorprothixene],106%,-0.378%
CC(C)(C#N)c1cc(Cn2cncn2)cc(C(C)(C)C#N)c1 [Anastrozole],109%,-2.96%
CC(=O)c1cc([N+](=O)[O-])c(Sc2cccc(Cl)c2Cl)s1,108%,-4.24%
C[C@H]1COC2=C1C(=O)C(=O)c1c2ccc2c1CCCC2(C)C [Cryptotanshinone],115%,-9.22%

# Source: the supplement of paper PMC5662767
